In assay [1] the target is Glutathione peroxidase 1 (Homo sapiens) (UniProt P07203). Nature of the assay: Primary qHTS Assay for Inhibitors of Recombinant Selenoprotein Glutathione Peroxidase 1 (GPX1) (AID 1845191). Note: nearly all actives have a fitted effect of over 65% in size. Note: potency is the fitted concentration of half-maximal effect. The method, boiled down:
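Recombinant GPX1 (10 nM final) was preincubated with compound for 30 min at room temperature, then reacted with 1 mM GSH, 0.5 mM CHP, 0.5 mM NADPH and 100 nM glutathione reductase; NADPH fluorescence (340/450 nm) was read at 0 and 15 min.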
In general terms: Quantitative high-throughput screening tests each substance at several concentrations.

In assay [2] the target is Phospholipid hydroperoxide glutathione peroxidase GPX4 (Homo sapiens) (UniProt P36969). Nature of the assay: Primary qHTS Assay for Inhibitors of Recombinant Selenoprotein Glutathione Peroxidase 4 (GPX4) (AID 1845192). Note: nearly all actives have a fitted effect of over 65% in size. Note: potency is the fitted concentration of half-maximal effect. An outline of the steps:
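GR-coupled readout: 100 nM GR, 1 mM GSH, 0.5 mM NADPH; NADPH fluorescence (ex 340/em 450 nm) read at t=0 and after 15 min RT. GPX4 200 nM, preincubated 30 min with compound; substrate 0.5 mM CHP.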

In assay [3] the target is Luciferin 4-monooxygenase (Photinus pyralis) (UniProt P08659). Nature of the assay: Primary firefly luciferase (FLuc) qHTS assay for identification of artifact compounds. (AID 1845220). Note: nearly all actives have a fitted effect of over 60% in size. An outline of the steps: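 qHTS, 15 min compound preincubation with substrate (10 uM luciferin, 10 uM ATP) at RT, then 10 nM FLuc; 5 min; luminescence; % inhibition vs no-enzyme/DMSO controls, 4-parameter Hill fit.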

A short description of assay [4]: Primary fluorescence-based thiol-reactive (MSTI) qHTS assay for identification of artifact compounds. (AID 1845221). Note: nearly all actives have a fitted effect of over 65% in size. Note: potency is the fitted concentration of half-maximal effect. An outline of the steps: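 First, 4 uM MSTI in 2% DMSO/PBS pH 7.4 was dispensed; next, compounds were added; then plates sat 1 h at room temperature without light. Finally, emission at 598 nm was recorded.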
Assay [5] in a line: Primary redox qHTS assay for identification of artifact compounds. (AID 1845223). An outline of the steps: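 Amplex Red (25 uM) and HRP (250 mU/mL) in HBSS, with compounds for 15 min, then 250 uM DTT for 30 min, room temperature, dark. Fluorescence 525/598 nm read; normalized to DMSO and 10 uM DA3003; Hill fit.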
A short description of assay [6]: Quantitative High-Throughput drug screen in 47 multiple myeloma cell lines against the NCATS MIPE library collection: FR4_PLB cell viability assay (AID 1918924; note: nearly all actives have a fitted effect of over 35% in size; note: potency is the fitted concentration of half-maximal effect). An outline of the steps:
(§1)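 CellTiter-Glo luminescence (ATP) after 48 h compound exposure, 37C/5% CO2; 500 cells/well; MIPE 4.0 approved/investigational drugs pinned in; DMSO = 100%, media only = 0% viability.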

Assay [7] can be described thus: Quantitative High-Throughput drug screen in 47 multiple myeloma cell lines against the NCATS MIPE library collection: Delta47_JCRB cell viability assay (AID 1918925; note: nearly all actives have a fitted effect of over 45% in size; note: potency is the fitted concentration of half-maximal effect). The method, boiled down:
(§2)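 Myeloma cells (500 per well) were exposed to MIPE 4.0 compounds by pin transfer and incubated 48 hours at 37C, 5% CO2. Viability was read as ATP by CellTiter-Glo luminescence, normalised to DMSO (100%) and media-only (0%) wells.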

Assay [8] in a line: Quantitative High-Throughput drug screen in 47 multiple myeloma cell lines against the NCATS MIPE library collection: EJM_DSMZ cell viability assay (AID 1918926; note: nearly all actives have a fitted effect of over 30% in size; note: potency is the fitted concentration of half-maximal effect). An outline of the steps: as §2
A short description of assay [9]: Quantitative High-Throughput drug screen in 47 multiple myeloma cell lines against the NCATS MIPE library collection: AMO1_DSMZ cell viability assay (AID 1918927; note: nearly all actives have a fitted effect of over 30% in size; note: potency is the fitted concentration of half-maximal effect). The method, boiled down:
as §2

The nature of assay [10]: Quantitative High-Throughput drug screen in 47 multiple myeloma cell lines against the NCATS MIPE library collection: ARP1_JJKsccF8 cell viability assay (AID 1918928; note: nearly all actives have a fitted effect of over 40% in size; note: potency is the fitted concentration of half-maximal effect). The method, boiled down:
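Myeloma cells at 500 per well in 1536-well format treated with MIPE 4.0 library by pin transfer for 48 h at 37C, 5% CO2. Viability from ATP luminescence (CellTiter-Glo), normalized to DMSO (100%) and media-only (0%) wells.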

Assay [11] in a line: Quantitative High-Throughput drug screen in 47 multiple myeloma cell lines against the NCATS MIPE library collection: ARD_JJKsccE7 cell viability assay (AID 1918929; note: potency is the fitted concentration of half-maximal effect). The method, boiled down: as §2
Assay [12] in a line: Quantitative High-Throughput drug screen in 47 multiple myeloma cell lines against the NCATS MIPE library collection: Karpas620_DSMZ cell viability assay (AID 1918959). Note: nearly all actives have a fitted effect of over 30% in size. Note: potency is the fitted concentration of half-maximal effect. An outline of the steps: as §1
The subject of assay [13] is Nanoluciferase (engineered Oplophorus gracilirostris luciferase). Nature of the assay: Primary Nanoluciferase (NLuc) qHTS assay for identification of artifact compounds. (AID 1845222). Note: series mostly up to about 54 µM. An outline of the steps:
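Luminescence read-out of secreted NLuc in S16 cell conditioned medium (1:55); compounds tested with 15 min RT preincubation, then Nano-Glo substrate 1:100, 5 min. % inhibition vs no-enzyme and DMSO controls, 4-parameter Hill fit.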

Several values for one entry are separate records, joined by “and”; a condition that tells them apart may be missing. Equal values may be shown once. Results filed as inconclusive are left out. More than one record can exist for a structure, and the calls need not agree. Activity calls are given as the source filed them. Calls come from the whole dose curve; as a rule, active = well fitted curve in the direction sought with a large enough effect; inconclusive = small, poorly fitted or top-dose-only effect, or another doubt; inactive = no such curve, though single readings can be large; an effect the other way counts as inactive or inconclusive.

Glutathione peroxidase 1 (Homo sapiens), sequence (P07203 whole entry, looked up): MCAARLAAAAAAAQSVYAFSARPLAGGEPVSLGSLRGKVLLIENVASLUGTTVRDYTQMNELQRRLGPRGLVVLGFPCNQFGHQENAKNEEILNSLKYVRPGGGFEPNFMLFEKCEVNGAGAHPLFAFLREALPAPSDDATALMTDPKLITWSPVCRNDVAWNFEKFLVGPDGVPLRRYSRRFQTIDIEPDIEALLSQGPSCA
Phospholipid hydroperoxide glutathione peroxidase GPX4 (Homo sapiens), sequence (P36969 whole entry, looked up): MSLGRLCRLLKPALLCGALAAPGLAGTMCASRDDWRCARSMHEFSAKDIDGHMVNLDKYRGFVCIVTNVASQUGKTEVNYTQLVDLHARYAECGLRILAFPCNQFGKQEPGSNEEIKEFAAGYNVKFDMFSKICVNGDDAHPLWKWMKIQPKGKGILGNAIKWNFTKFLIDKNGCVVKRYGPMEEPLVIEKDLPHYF

Take `Nc1cc(C(F)(F)F)c(-c2cc(N3CCOCC3)nc(N3CCOCC3)n2)cn1`: the Potency entry in [1], in assay [2], in assay [3], in assay [4] and in assay [5] was “inactive” each time. For the same molecule, the Potency in assay [6] was 148 nM (active); in assay [7], 296 nM (active); in [8], 5900 nM (active); in assay [9] it was 105 nM (active); in assay [10], 209 nM (active); in [11], 187 nM (active). For the same molecule, the Potency in assay [12] was 235 nM (active).

Regarding `Cc1cc(CN2CCN(c3c(Br)cnc4nc(-c5ccc(N6CCN(C)CC6)cc5)[nH]c34)CC2)no1`, the Potency was 11.4 µM (active) and 12.9 µM (active) in assay [1]; “inactive and 14.3 µM (active)” in [2]; 18700 nM (active) in [6]; 2640 nM (active) in assay [7]; 6620 nM (active) in assay [8]; 14800 nM (active) in assay [10]. Moreover, the Potency result in assay [3], in assay [13] and in [5] was “inactive” throughout.

`O=C(Nc1cn[nH]c1-c1nc2ccc(CN3CCOCC3)cc2[nH]1)NC1CC1`: the Potency result in assay [1], in [2], in assay [3], in [4] and in assay [5] was “inactive” in each case. Moreover, the Potency is 2350 nM (active) in assay [6]; 1480 nM (active) in [7]; 1870 nM (active) in [8]; 4180 nM (active) in [10]; 3720 nM (active) in [11]; 5260 nM (active) in [12].

As for `CN(C1CCc2c(c3ccccc3n2CC(=O)O)C1)S(=O)(=O)c1ccc(F)cc1` (centres undefined), the Potency entry in assay [1], in assay [2], in assay [3], in assay [5] and in [6] was “inactive” in each case. Besides, the Potency in assay [4] is 2.67 µM (active) and 2.12 µM (active); in assay [8] it was 11800 nM (active); in assay [9] it was 2640 nM (active); in assay [11], 5260 nM (active).

In the case of `COc1ccc(C(=O)CC2(O)C(=O)Nc3c(Cl)ccc(Cl)c32)cc1` (centres undefined), the Potency entry in assay [1], in [2], in [3], in assay [4] and in [5] was “inactive” throughout. The Potency in [6] was 833 nM (active); in assay [7], 3720 nM (active); in assay [9], 526 nM (active); in [10], 3720 nM (active); in assay [11], 1320 nM (active).

With `C[C@@H](Oc1cc(-n2cnc3ccc(CN4CCN(C)CC4)cc32)sc1C(N)=O)c1ccccc1C(F)(F)F`, the Potency entry in [1] and in assay [2] was “inactive” each time. Also, the Potency in assay [6] is 33.2 nM (active); in assay [7] it was 41.8 nM (active); in assay [9] it was 74.3 nM (active); in assay [10], 105 nM (active); in assay [11], 26.4 nM (active).

Consider `Cc1ccc(C(=O)Nc2ccc(CN3CCN(C)CC3)c(C(F)(F)F)c2)cc1C#Cc1cnc2cccnn12`, for which the Potency result in assay [1], in [2], in assay [4] and in assay [5] was “inactive” throughout. For the same molecule, the Potency in assay [6] was 1480 nM (active); in assay [7] it was 662 nM (active); in [8], 2640 nM (active); in assay [9], 2960 nM (active); in assay [10] it was 1660 nM (active); in [11], 14800 nM (active). In addition, in assay [12], the Potency was 5260 nM (active).

As for `CC(=O)OCCN1C(=O)c2c(C)nc3ccc(S(=O)(=O)N4CCOCC4)cc3c2C1=O`, the Potency entry in assay [1], in [2], in assay [6], in assay [7], in assay [8] and in [9] was “inactive” throughout. The Potency result in assay [10], in [11] and in [12] was “inactive” in each case.

Turning to `O=C(NC1CCNCC1)c1[nH]ncc1NC(=O)c1c(Cl)cccc1Cl`, the Potency result in assay [1] and in [2] was “inactive” in each case. Further, the Potency in assay [6] was 83.3 nM (active); in assay [7] it was 372 nM (active); in assay [8], 105 nM (active); in assay [9], 1180 nM (active); in assay [10] it was 372 nM (active); in assay [11], 743 nM (active).

As to `COc1cc2c(Oc3ccc4[nH]c(C)cc4c3F)ncnc2cc1OCCCN1CCCC1`, the Potency result in assay [1], in assay [2], in assay [3] and in assay [13] was “inactive” in each case. In addition, the Potency in assay [7] was 3320 nM (active); in assay [10] it was 23500 nM (active); in assay [12], 2960 nM (active).

Regarding `CN(C)c1nc(Cc2ccc(NC(=O)c3ccc4ccccc4c3)cc2)nc(Cl)c1CC(=O)O`, the Potency result in assay [1], in assay [2], in assay [4], in assay [5], in assay [6] and in [7] was “inactive” throughout. The Potency entry in assay [10], in [11] and in assay [12] was “inactive” in each case.

Consider `O=C(NCCS(=O)(=O)c1ccc(C(F)(F)F)cn1)c1ccc(Cl)cc1`, for which the Potency result in [1], in assay [2], in assay [6], in assay [7], in assay [8] and in assay [9] was “inactive” each time. The Potency result in [10], in [11] and in [12] was “inactive” each time.

Consider `c1cc(-c2cnn3cc(-c4ccc(OCCN5CCCCC5)cc4)cnc23)ccn1`, for which the Potency result in [1], in [2], in assay [11] and in [12] was “inactive” each time. For the same molecule, the Potency in [6] is 11800 nM (active); in assay [7], 2090 nM (active); in [10], 16600 nM (active).

As to `O=c1[nH]c(=O)n(C2CCCO2)cc1F` (centres undefined), the Potency result in assay [1], in [2], in assay [6], in assay [7], in [9] and in assay [10] was “inactive” each time. The Potency entry in assay [11] and in assay [12] was “inactive” throughout.

Turning to `COCCn1c2c([n+](Cc3cnccn3)c1C)C(=O)c1ccccc1C2=O`, the Potency entry in assay [1] and in assay [2] was “inactive” each time. In addition, the Potency in [6] is 10.5 nM (active); in assay [7], 16.6 nM (active); in assay [8], 7.4 nM (active); in [9], 52.6 nM (active); in assay [10] it was 11.8 nM (active).

As to `CCN1CCN(CC(=O)Nc2ccc(-c3cccc4c(=O)cc(N5CCOCC5)oc34)c3sc4ccccc4c23)CC1`, the Potency entry in assay [1] and in [2] was “inactive” throughout. The Potency was 1480 nM (active) in assay [6]; 418 nM (active) in assay [7]; 13200 nM (active) in [8]; 264 nM (active) in assay [10]; 11.8 nM (active) in assay [11].

On to `Cc1ccc(-c2ncn(-c3ccc(Nc4nccc(-c5cccc(N6CCOCC6)c5)n4)cc3)n2)cn1`, for which the Potency entry in assay [1] and in assay [2] was “inactive” in each case. The Potency is 132 nM (active) in assay [6]; 105 nM (active) in assay [7]; 187 nM (active) in assay [8]; 132 nM (active) in assay [9]; 166 nM (active) in assay [10]; 105 nM (active) in assay [11]. In addition, in [12], the Potency is 209 nM (active).

The values above are taken from PubChem BioAssay (NCATS).
